Results filed as inconclusive are left out. Calls of active or inactive are those of the source. How the source made its calls: active means hit-call score of the fitted dose curve at least 0.9, where 1 is the maximum; inconclusive means response in the unintended direction; inactive means score below 0.9.
Target: human Protein Kinase C, zeta (PKCz), PRKCZ (gene 5590) (UniProt Q05513)
Experiment: NVS_ENZ_hPKCz: NovaScreen (NVS) Enzymatic Assay for human Protein Kinase C, zeta (PKCz)
Experimental: NVS_ENZ_hPKCz is a biochemical, single-readout assay that uses extracted gene-proteins in a cell-free assay. Measurements were taken 1 hour after chemical dosing in a 384-well plate.NVS_ENZ_hPKCz is one of one assay component(s) measured or calculated from the NVS_ENZ_hPKCz assay. It is designed to make measurements of enzyme activity, a form of enzyme reporter, as detected with fluorescence intensity signals by Fluorescence and electrophoretic mobility shift technology.Data from the assay component NVS_ENZ_hPKCz was analyzed into 1 assay endpoint. This assay endpoint, NVS_ENZ_hPKCz, was analyzed in the positive analysis fitting direction relative to DMSO as the negative control and baseline of activity. Using a type of enzyme reporter, loss-of-signal activity can be used to understand changes in the enzymatic activity as they relate to the gene PRKCZ. Furthermore, this assay endpoint can be referred to as a primary readout, because this assay has produced multiple assay endpoints where this one serves a enzymatic activity function. To generalize the intended target to other relatable targets, this assay endpoint is annotated to the kinase intended target family, where the subfamily is serine/threonine kinase.
Binding assays used specific radioligands (tritiated, iodinated) with non-radioactive competitive displacement ligands in agonist or antagonist protocols (as indicated) and various reference compounds and inhibitors to titrate specific binding to receptors and transporters. Most enzyme assays (CYPs, kinases, phosphatases, proteases, HDACs) used recombinant protein and specific substrates (fluorescence mostly, some colorimetric and radioactive) and inhibitors, followed by a biochemical separation of substrate and product. All assays for the biochemical HTS were initially run in duplicate at a single concentration (10 uM for CYP450 assays and 25 uM for all others). Assay-chemical combinations meeting a pre-defined threshold (e.g., 30% inhibition and other criteria defined below) were then run in singleton concentration-response format with maximum concentration of 20 uM for CYPs and 50 uM for all others. Each assay was run with positive and negative controls, and concurrent controls on every plate. The follow-up (secondary) screen tested active chemical-pairs in concentration series, as well as a few additional assays not tested in the primary screen, some selected negative inactives, and several cases re-run in the concentration series for confirmatory purposes.

human Protein Kinase C, zeta (PKCz), PRKCZ (gene 5590), sequence (Q05513 whole entry, looked up): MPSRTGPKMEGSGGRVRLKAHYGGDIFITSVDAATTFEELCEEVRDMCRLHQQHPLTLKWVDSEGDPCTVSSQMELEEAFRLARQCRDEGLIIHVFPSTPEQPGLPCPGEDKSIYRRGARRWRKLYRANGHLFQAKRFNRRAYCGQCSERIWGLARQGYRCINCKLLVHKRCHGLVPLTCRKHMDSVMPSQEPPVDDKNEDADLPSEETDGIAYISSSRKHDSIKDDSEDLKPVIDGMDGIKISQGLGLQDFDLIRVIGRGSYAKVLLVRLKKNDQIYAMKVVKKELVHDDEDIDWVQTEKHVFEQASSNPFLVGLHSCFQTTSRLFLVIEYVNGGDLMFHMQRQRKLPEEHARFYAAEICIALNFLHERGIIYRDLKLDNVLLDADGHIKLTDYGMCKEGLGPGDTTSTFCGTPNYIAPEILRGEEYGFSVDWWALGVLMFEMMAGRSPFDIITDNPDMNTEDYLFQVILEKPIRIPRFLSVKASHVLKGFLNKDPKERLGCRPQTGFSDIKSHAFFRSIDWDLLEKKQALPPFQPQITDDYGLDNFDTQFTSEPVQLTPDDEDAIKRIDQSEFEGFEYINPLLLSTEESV

Q: With COC(=O)c1ccccc1S(=O)(=O)NC(=O)N(C)c1nc(C)nc(OC)n1 as the molecule, how does the outcome read?
A: inactive

Q: CCCCC(CC)COC(=O)c1ccccc1C(=O)OCC(CC)CCCC (stereo not given) was tested. Which outcome did it give?
A: inactive

Q: Which outcome does the source give for CCOP(=S)(OCC)Oc1ccc2c(C)c(Cl)c(=O)oc2c1 here?
A: inactive

Q: Which outcome does the source give for COCC(C)N(C(=O)CCl)c1c(C)csc1C (stereo not given) here?
A: inactive

Q: S=C1NCCN1 was tested. Which outcome did it give?
A: inactive
